Assay results taken from PubChem BioAssay (EPA / NIEHS).
“And” between values parts separate entries of the source, which are not always exact repeats. Identical values can stand only once. Records with an inconclusive call do not appear. The source made the active and inactive calls. How the source made its calls, unless noted: active means hit-call score of the fitted dose curve at least 0.9, where 1 is the maximum; inconclusive means response in the unintended direction; inactive means score below 0.9.

Experiments:
[1] = target: human Peroxisome Proliferator-activated Receptor alpha (PPARa), PPARA (gene 5465) (UniProt Q07869); assay: ATG_PPARa_TRANS: Attagene TRANS-FACTORIAL HepG2 Assay for human Peroxisome Proliferator-activated Receptor alpha (PPARa) (AID 2283001);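 on AC50: potency for gain of reporter signal over DMSO so agonist or activator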
human Peroxisome Proliferator-activated Receptor alpha (PPARa), PPARA (gene 5465), sequence (Q07869 whole entry, looked up, the tested form may be a part): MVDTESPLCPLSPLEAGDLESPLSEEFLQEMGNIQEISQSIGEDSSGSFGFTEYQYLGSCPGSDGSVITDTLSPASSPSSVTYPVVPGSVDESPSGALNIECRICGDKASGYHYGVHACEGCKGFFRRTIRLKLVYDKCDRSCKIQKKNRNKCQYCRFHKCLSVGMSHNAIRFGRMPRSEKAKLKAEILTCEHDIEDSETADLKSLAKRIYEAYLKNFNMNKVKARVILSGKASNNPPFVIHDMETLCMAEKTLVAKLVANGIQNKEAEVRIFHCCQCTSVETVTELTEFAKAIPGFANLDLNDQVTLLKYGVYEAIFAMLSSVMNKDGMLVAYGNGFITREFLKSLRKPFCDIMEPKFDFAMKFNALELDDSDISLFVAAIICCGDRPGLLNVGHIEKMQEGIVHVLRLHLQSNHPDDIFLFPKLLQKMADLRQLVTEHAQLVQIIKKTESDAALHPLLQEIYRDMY
Summary of the method: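 Measures transcriptional activity of an exogenous chimeric PPARa-Gal4 protein in transiently transfected HepG2 cells after 24 h dosing. Reporter mRNA quantified via RT-PCR and capillary electrophoresis; DMSO served as negative control.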

[2] = target: human Peroxisome Proliferator-activated Receptor delta (PPARd), PPARD (gene 5467) (UniProt Q03181); assay: ATG_PPARd_TRANS: Attagene TRANS-FACTORIAL HepG2 Assay for human Peroxisome Proliferator-activated Receptor delta (PPARd) (AID 2283002)
human Peroxisome Proliferator-activated Receptor delta (PPARd), PPARD (gene 5467), sequence (Q03181 whole entry, looked up, the tested form may be a part): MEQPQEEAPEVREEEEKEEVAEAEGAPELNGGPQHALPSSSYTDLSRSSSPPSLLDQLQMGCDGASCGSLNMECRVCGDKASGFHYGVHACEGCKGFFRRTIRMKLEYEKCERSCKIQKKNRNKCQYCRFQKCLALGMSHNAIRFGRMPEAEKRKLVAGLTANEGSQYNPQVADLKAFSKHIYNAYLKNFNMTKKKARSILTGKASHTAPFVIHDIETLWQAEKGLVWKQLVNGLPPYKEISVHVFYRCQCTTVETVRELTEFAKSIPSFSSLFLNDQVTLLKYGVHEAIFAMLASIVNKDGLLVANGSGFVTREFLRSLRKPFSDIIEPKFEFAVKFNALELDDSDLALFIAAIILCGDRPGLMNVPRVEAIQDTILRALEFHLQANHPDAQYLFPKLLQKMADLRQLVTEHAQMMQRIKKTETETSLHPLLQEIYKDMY
Summary of the method: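 Read-out: reporter mRNA induction, quantified by fluorescent RT-PCR products resolved by capillary electrophoresis. Human HepG2 liver cells carried transiently transfected Gal4-UAS reporter constructs with chimeric NR-Gal4 fusions. Cells were dosed for 24 h; DMSO served as baseline.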

[3] = target: human Retinoic Acid Receptor beta (RARb), RARB (gene 5915) (UniProt P10826); assay: ATG_RARb_TRANS: Attagene TRANS-FACTORIAL HepG2 Assay for human Retinoic Acid Receptor beta (AID 2283004)
human Retinoic Acid Receptor beta (RARb), RARB (gene 5915), sequence (P10826 whole entry, looked up, the tested form may be a part): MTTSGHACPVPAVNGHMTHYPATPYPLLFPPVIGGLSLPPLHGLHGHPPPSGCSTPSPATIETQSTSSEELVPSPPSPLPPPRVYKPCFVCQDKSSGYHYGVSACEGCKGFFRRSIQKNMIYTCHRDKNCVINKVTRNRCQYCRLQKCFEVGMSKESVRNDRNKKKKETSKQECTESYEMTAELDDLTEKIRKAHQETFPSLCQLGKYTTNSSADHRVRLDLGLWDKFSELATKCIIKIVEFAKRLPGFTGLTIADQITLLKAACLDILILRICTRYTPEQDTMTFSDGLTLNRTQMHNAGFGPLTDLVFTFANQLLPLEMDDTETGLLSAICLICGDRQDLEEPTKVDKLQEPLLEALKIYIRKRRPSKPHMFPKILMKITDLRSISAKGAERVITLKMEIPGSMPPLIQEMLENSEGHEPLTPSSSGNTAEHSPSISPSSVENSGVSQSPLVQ
Summary of the method: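 HepG2, transient MRTU transfection, NR–Gal4 chimera, 24 h treatment; RT-PCR plus CE fluorescence detection of reporter mRNA; gain of signal vs DMSO.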

[4] = target: Retinoic acid receptor alpha (Homo sapiens) (UniProt P10276); assay: ATG_RARa_TRANS: Attagene TRANS-FACTORIAL HepG2 Assay for human Retinoic Acid Receptor alpha (RARa) (AID 2283005);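 on AC50: potency for increased reporter signal meaning RARa activation over DMSO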
Retinoic acid receptor alpha (Homo sapiens), sequence (P10276 whole entry, looked up, the tested form may be a part): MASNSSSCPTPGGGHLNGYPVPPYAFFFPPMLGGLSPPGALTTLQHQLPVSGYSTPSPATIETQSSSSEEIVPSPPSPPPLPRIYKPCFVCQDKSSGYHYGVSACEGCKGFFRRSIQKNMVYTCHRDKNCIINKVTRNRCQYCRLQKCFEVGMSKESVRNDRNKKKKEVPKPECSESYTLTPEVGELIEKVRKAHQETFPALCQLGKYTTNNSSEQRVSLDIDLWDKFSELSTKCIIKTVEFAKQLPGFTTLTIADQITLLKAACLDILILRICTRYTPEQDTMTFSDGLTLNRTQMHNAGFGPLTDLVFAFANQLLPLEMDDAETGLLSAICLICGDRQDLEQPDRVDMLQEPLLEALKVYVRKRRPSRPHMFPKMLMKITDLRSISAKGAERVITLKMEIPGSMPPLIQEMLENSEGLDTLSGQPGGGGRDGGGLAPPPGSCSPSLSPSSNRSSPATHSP
Summary of the method: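 HepG2 transiently transfected with multiplex GAL4-UAS reporter units including a human RARa–GAL4 chimera; 24 h compound exposure. Reporter mRNA quantified by RT-PCR, 6-FAM labeling and capillary electrophoresis; gain of signal versus DMSO.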

[5] = target: Peroxisome proliferator-activated receptor gamma (Homo sapiens) (UniProt P37231); assay: ATG_PPARg_TRANS: Attagene TRANS-FACTORIAL HepG2 Assay for human Peroxisome Proliferator-activated Receptor-gamma (PPARg) (AID 2283007)
Peroxisome proliferator-activated receptor gamma (Homo sapiens), sequence (P37231 whole entry, looked up, the tested form may be a part): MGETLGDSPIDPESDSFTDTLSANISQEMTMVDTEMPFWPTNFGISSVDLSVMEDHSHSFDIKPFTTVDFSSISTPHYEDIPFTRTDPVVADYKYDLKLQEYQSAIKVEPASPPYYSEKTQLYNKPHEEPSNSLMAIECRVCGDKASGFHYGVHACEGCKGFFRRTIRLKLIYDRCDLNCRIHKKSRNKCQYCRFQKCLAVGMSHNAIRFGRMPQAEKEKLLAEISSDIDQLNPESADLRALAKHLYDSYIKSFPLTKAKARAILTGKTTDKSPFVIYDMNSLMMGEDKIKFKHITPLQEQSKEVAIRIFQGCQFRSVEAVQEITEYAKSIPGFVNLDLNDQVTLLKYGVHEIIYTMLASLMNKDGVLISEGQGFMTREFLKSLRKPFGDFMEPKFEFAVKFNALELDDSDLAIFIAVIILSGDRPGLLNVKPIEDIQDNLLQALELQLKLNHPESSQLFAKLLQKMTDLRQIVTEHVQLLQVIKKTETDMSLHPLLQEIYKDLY
Summary of the method: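 Chimeric NR-Gal4 transactivation is measured in transiently transfected HepG2 cells by reporter mRNA induction at 24 h. Detection uses RT-PCR with fluorescent labelling and capillary electrophoresis; DMSO defines baseline.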

[6] = target: human Retinoic Acid Receptor gamma (RARg), RARG (gene 5916) (UniProt P13631); assay: ATG_RARg_TRANS: Attagene TRANS-FACTORIAL HepG2 Assay for human Retinoic Acid Receptor gamma (RARg) (AID 2283009);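 on AC50: AC50 is for reporter induction above DMSO meaning RARg activation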
human Retinoic Acid Receptor gamma (RARg), RARG (gene 5916), sequence (P13631 whole entry, looked up, the tested form may be a part): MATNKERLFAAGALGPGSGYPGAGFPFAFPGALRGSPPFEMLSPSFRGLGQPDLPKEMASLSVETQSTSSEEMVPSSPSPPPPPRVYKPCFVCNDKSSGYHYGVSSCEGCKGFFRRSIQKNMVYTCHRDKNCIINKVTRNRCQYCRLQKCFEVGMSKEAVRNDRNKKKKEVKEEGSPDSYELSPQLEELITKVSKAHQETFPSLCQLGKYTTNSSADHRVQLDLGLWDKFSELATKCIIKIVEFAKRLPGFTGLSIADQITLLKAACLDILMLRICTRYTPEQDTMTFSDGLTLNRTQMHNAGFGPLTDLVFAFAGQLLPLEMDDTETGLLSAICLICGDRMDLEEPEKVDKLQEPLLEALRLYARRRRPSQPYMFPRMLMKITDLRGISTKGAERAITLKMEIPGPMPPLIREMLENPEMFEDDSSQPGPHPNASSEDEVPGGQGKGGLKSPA
Summary of the method: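 HepG2 cells transiently transfected with multiplexed reporter units expressing chimeric RARg-GAL4 and GAL4-UAS-driven reporters; 24 h compound exposure. Reporter mRNA quantified by RT-PCR with fluorescent labelling and capillary electrophoresis; gain-of-signal fitted relative to DMSO baseline.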

[7] = target: Nuclear receptor subfamily 1 group I member 2 (Homo sapiens) (UniProt O75469); assay: ATG_PXR_TRANS: Attagene TRANS-FACTORIAL HepG2 Assay for human Pregnane X Receptor (PXR) (AID 2283008)
Nuclear receptor subfamily 1 group I member 2 (Homo sapiens), sequence (O75469 whole entry, looked up, the tested form may be a part): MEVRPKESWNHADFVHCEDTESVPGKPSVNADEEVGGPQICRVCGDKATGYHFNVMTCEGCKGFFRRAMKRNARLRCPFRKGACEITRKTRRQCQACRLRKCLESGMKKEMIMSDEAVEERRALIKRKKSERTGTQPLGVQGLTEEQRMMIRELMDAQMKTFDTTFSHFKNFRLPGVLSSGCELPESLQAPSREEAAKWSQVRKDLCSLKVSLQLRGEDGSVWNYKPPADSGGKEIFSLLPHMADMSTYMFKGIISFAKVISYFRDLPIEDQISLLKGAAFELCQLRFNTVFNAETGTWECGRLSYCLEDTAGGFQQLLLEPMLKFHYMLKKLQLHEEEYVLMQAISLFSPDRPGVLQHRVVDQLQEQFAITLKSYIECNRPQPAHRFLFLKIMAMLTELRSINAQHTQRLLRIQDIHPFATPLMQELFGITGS
Summary of the method: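 HepG2 cells transiently transfected with GAL4-UAS reporter units and PXR-Gal4 chimera, exposed 24 h. Reporter mRNA quantified by RT-PCR, fluorescent labelling, HpaI digestion and capillary electrophoresis; gain of signal vs DMSO.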

[8] = read-out: Intercellular Adhesion Molecule 1 (ICAM1), ICAM1 (gene 3383); assay: BSK_3C_ICAM1: BioMAP Diversity Plus: 3C Assay for Intercellular Adhesion Molecule 1 (ICAM1) Biomarker Activity (AID 2283003; active means hit-call score of the fitted dose curve at least 0.9, where 1 is the maximum; inactive means score below 0.9); conditions: primary human endothelial cells (HUVEC); actives raise or lower the signal
Summary of the method: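 Primary human umbilical vein endothelial cells in the BioMAP 3C system were exposed to chemicals for 24 h, then ICAM-1 was quantified by ELISA. Activity was fitted bidirectionally against the DMSO negative control baseline.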

[9] = BSK_3C_Proliferation: Cell Proliferation Assessment in the BioMAP Diversity Plus: 3C Assay (AID 2283006; active means hit-call score of the fitted dose curve at least 0.9, where 1 is the maximum; inactive means score below 0.9;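 on AC50: potency may reflect either rise or fall in cell number versus DMSO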); conditions: primary human endothelial cells (HUVEC)
Summary of the method: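 Human umbilical vein endothelial cells were grown sub-confluent and exposed to chemical for 48 h, then fixed with 10% TCA and stained with 0.1% sulforhodamine B; absorbance at 560 nm gave relative cell number, fitted bidirectionally against DMSO baseline.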

[10] = target: human RAR-related Orphan Receptor beta (RORb), RORB (gene 6096) (UniProt Q92753); assay: ATG_RORb_TRANS: Attagene TRANS-FACTORIAL HepG2 Assay for human RAR-related Orphan Receptor beta (RORb) (AID 2283010)
human RAR-related Orphan Receptor beta (RORb), RORB (gene 6096), sequence (Q92753 whole entry, looked up, the tested form may be a part): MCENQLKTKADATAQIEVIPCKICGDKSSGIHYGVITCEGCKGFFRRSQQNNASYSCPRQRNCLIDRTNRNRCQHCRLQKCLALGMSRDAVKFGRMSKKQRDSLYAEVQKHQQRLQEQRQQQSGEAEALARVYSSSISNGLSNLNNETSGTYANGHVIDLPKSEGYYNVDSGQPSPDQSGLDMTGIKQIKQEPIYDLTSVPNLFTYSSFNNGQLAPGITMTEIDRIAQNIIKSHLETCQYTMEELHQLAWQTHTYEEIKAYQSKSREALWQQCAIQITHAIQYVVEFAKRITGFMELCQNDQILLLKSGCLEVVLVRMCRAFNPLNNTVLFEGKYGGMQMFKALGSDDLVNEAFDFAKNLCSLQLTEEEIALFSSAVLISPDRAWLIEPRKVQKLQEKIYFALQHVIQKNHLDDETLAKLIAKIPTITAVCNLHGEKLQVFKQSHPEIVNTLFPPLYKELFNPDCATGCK
Summary of the method: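 HepG2 cells were transiently transfected with multiplexed GAL4-UAS reporter units expressing chimeric nuclear receptor–GAL4 proteins, then dosed for 24 h. Reporter mRNA was quantified by RT-PCR with fluorescent labelling and capillary electrophoresis; gain of signal was fitted relative to DMSO.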

Measured: AC50

Cc1cnc(NC(=O)C2=C(O)c3ccccc3S(=O)(=O)N2C)s1
inactive: [1] | [2] | [3] | [4] | [6]
active: [5] 40.4 µM

C[Si](C)(C)O[Si](O)(O)O
inactive: [1] | [2] | [3] | [7] | [6]

CCOc1nc(F)cc2nc(S(=O)(=O)Nc3c(Cl)cccc3C(=O)OC)nn12
active: [5] 46.2 µM | [7] 7.06 µM
not listed: [10]
inactive: all other assays above

Nc1ccc2cc3ccccc3cc2c1
inactive: [1] | [2] | [3] | [7] | [6] | [10]

CCC(CC)C(=O)O
inactive: [1] | [2] | [3]

c1ccc2c(c1)ccc1ncccc12
active: [4] 13.4 µM | [9] 20000 nM | [5] 67.1 µM | [6] 33.2 µM
inactive: all other assays above

Nc1ccc(N)c(Cl)c1
active: [2] 68 µM | [9] 13.1 µM and 16.2 µM | [7] 4.08 µM
inactive: [1] | [8] | [4] | [6]

Cc1ccc(C(C)c2ccc(C)c(C)c2)cc1C
active: [5] 30.9 µM | [7] 2.91 µM
inactive: [1] | [2] | [3] | [10]

CCCCCCCCCCCCCCCC[N+](C)(C)CC
inactive: [2] | [3] | [7]
active: [1] 13.3 µM | [8] 3.44 µM | [4] 17.8 µM | [9] 636 nM | [6] 19.6 µM

Nc1ccc(N=Nc2ccccc2)c(N)n1
active: [1] 44.6 µM | [5] 59.4 µM
inactive: [2] | [4] | [7] | [6]

CC/C=C\C/C=C\C/C=C\CCCCCCCC(=O)O
inactive: [2]
active: [1] 42.3 µM

NC(=O)C1CO1 (stereo not drawn)
inactive: [1] | [2] | [3] | [4]

CC(=O)[C@@]1(O)CC[C@H]2[C@@H]3C[C@H](C)C4=CC(=O)C=C[C@]4(C)[C@@]3(F)[C@@H](O)C[C@@]21C
inactive: [1] | [2] | [4] | [7]

O=c1[nH]c(=O)c2[nH]c(=O)[nH]c2[nH]1
inactive: [1] | [2] | [3] | [10]

O=C(Nc1ccccc1)c1ccccc1O
inactive: [1] | [2] | [4] | [7] | [6]
active: [5] 55.9 µM

O=c1cc(-c2ccccc2)oc2ccccc12
inactive: [1] | [2] | [4] | [6]
active: [5] 1.1 µM | [7] 6.29 µM

COCC(C)N (stereo not drawn)
inactive: [1] | [2] | [3] | [5] | [7]

CC(C)(C)C1CCCCC1=O (stereo not drawn)
inactive: [1] | [2] | [3] | [7] | [6] | [10]

CCCCCCCCCCCSCC(=O)O
active: [1] 2.85 µM | [2] 7.11 µM
inactive: [4] | [7]

C=CCOCC(O)CCl (stereo not drawn)
active: [7] 47.2 µM
not listed: [4]
inactive: all other assays above

COCc1c(C(C)C)nc(C(C)C)c(/C=C/[C@@H](O)C[C@@H](O)CC(=O)O)c1-c1ccc(F)cc1
inactive: [1] | [2] | [8]
active: [9] 39 nM | [5] 12.8 µM | [7] 1.76 µM

CC=CCO
inactive: [1] | [2] | [3] | [7] | [6]

C=CC(=O)OCCOC(=O)C=C
inactive: [1] | [2] | [3] | [7] | [6]

C=C(C)C(=O)OCC(C)C
inactive: [1]

O=C(c1ccc(O)cc1)c1ccc(O)cc1O
inactive: [1] | [2] | [8] | [7] | [10]
active: [9] 20 µM and 15 µM | [5] 35.3 µM

N=c1ccn2c(n1)O[C@H]1[C@H](O)[C@@H](CO)O[C@H]12
inactive: [1]

Nc1ncn([C@@H]2O[C@H](CO)[C@@H](O)[C@H]2O)c(=O)n1
inactive: [1] | [2] | [4] | [5] | [7] | [6]

C=CC(=O)OCCOC1C2CCC1C1CC=CC12 (stereo not drawn)
inactive: [1] | [2] | [5] | [7]

CCOC(=O)CC(C(C)=O)C(C)=O
inactive: [1] | [2] | [4] | [7]

COc1cc(C)ccc1C(C)C
inactive: [1] | [2] | [4] | [7] | [6]

[Cl][In]([Cl])[Cl]
inactive: [1] | [2] | [4] | [7] | [6] | [10]

CN(C)c1ccc(N=Nc2ccccc2C(=O)O)cc1
inactive: [2]
active: [1] 23.2 µM | [5] 27.5 µM

C1=Cc2ccccc2C1
inactive: [1] | [2] | [6] | [10]
active: [5] 67.4 µM | [7] 6.06 µM

NC(=O)N=NC(N)=O
inactive: [1] | [2] | [5] | [7]

CCCOC(=O)CCCCC(=O)OCCC
inactive: [1] | [2] | [5] | [7]
